Data taken from publication PMC9838217, “Structure of SALL4 zinc finger domain reveals link between AT-rich DNA binding and Okihiro syndrome”.
Where a chain is given by its changes, count along the chain named.

Experiments:
Assay in all cases: HT-SELEX; high values mean tight binding
Details in all cases: protein: recombinant; vector His6-GST; dsDNA, one strand shown
SALL4 ZFC4 WT (HT-SELEX) = molecular target: T1, SALL4 ZFC4 WT (HT-SELEX) (Mus musculus, UniProt Q8BX22 870-940)
T1 sequence: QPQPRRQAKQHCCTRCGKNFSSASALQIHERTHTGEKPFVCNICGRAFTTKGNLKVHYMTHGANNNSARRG
Summary of the method: (§1)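 Library DNA (1.5 µg in cycle one, 200 ng in later cycles) was incubated with 1 µg of purified recombinant mouse SALL4 zinc finger cluster 4, residues 870–940, in 100 µl buffer (10 mM Tris–HCl pH 7.5, 50 mM NaCl, poly(dI-dC), DTT) at room temperature for 10 min. Up to 6 rounds of Ni2+ bead capture, washing, PCR amplification and reselection were run in triplicate. Reads from MiSeq sequencing were scanned for 6-mers. For each canonical k-mer, binding signal is its read fraction as fold change versus the original random library.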

[1] = molecular target: T2, SALL4 ZFC4 R900W (HT-SELEX) (Mus musculus, UniProt Q8BX22 870-940, R900W)
T2 sequence: T1 sequence with R31W
Summary of the method: as §1

[2] = molecular target: T3, SALL4 ZFC4 G921D (HT-SELEX) (Mus musculus, UniProt Q8BX22 870-940, G921D)
T3 sequence: T1 sequence with G52D
Summary of the method: as §1

Sequence | binding signal (SALL4 ZFC4 WT (HT-SELEX)) [fold-change vs cycle 0] | binding signal [1] [fold-change vs cycle 0] | binding signal [2] [fold-change vs cycle 0]
GCGATA | 0.515 ± 0.0117 | 0.534 ± 0.0163 | 0.668 ± 0.0315
CTCCAA | 0.746 ± 0.0518 | 0.878 ± 0.04 | 0.924 ± 0.0231
CATTCC | 0.85 ± 0.0367 | 0.949 ± 0.0747 | 0.981 ± 0.031
AACCGA | 0.657 ± 0.0177 | 0.7295 ± 0.00455 | 0.812 ± 0.0455
ACCTTC | 0.842 ± 0.0201 | 0.982 ± 0.0475 | 1 ± 0.0224
GGGTCA | 0.435 ± 0.0224 | 0.513 ± 0.0178 | 0.619 ± 0.0472
GGGACA | 0.383 ± 0.0239 | 0.458 ± 0.0236 | 0.564 ± 0.0569
ACTCGG | 0.394 ± 0.0337 | 0.467 ± 0.0183 | 0.588 ± 0.0373
CTCGTA | 0.764 ± 0.033 | 0.867 ± 0.0258 | 0.901 ± 0.00732
CAAGTG | 0.7915 ± 0.00346 | 0.902 ± 0.026 | 0.944 ± 0.0555
CCTGTA | 0.809 ± 0.0421 | 0.915 ± 0.0586 | 0.974 ± 0.0591
GATAAC | 1.49 ± 0.117 | 1.52 ± 0.136 | 1.44 ± 0.166
CGAATA | 1.1 ± 0.0554 | 1.13 ± 0.0519 | 1.14 ± 0.0398
ACACCG | 0.325 ± 0.0278 | 0.384 ± 0.0241 | 0.5 ± 0.0673
CACGTA | 0.686 ± 0.0318 | 0.787 ± 0.0109 | 0.842 ± 0.0109
CCTAGG | 0.46 ± 0.0474 | 0.588 ± 0.0412 | 0.669 ± 0.0278
GACCTC | 0.415 ± 0.0384 | 0.51 ± 0.0119 | 0.644 ± 0.0572
CAGTCC | 0.44 ± 0.0267 | 0.544 ± 0.0287 | 0.63 ± 0.0382
TGCACA | 0.529 ± 0.0293 | 0.586 ± 0.0273 | 0.698 ± 0.0457
ACCGAT | 0.687 ± 0.0287 | 0.745 ± 0.0142 | 0.862 ± 0.0275

Sequence | binding signal (SALL4 ZFC4 WT (HT-SELEX)) [fold-change vs cycle 0] | binding signal [1] [fold-change vs cycle 0] | binding signal [2] [fold-change vs cycle 0]
TAACCA | 1.42 ± 0.042 | 1.47 ± 0.047 | 1.37 ± 0.0838
ACAGAC | 0.687 ± 0.0257 | 0.791 ± 0.00124 | 0.865 ± 0.0133
CGAGAG | 0.428 ± 0.0305 | 0.515 ± 0.0447 | 0.628 ± 0.0528
AACCCG | 0.371 ± 0.0321 | 0.432 ± 0.0178 | 0.538 ± 0.0569
CCTACC | 0.45 ± 0.0245 | 0.53 ± 0.00975 | 0.625 ± 0.0741
GATTAC | 1.43 ± 0.106 | 1.54 ± 0.0979 | 1.45 ± 0.0912
CAAAGA | 1.18 ± 0.0383 | 1.34 ± 0.0673 | 1.28 ± 0.0399
CACGAC | 0.303 ± 0.0099 | 0.381 ± 0.0158 | 0.501 ± 0.0536
CACGAA | 0.608 ± 0.0441 | 0.706 ± 0.0334 | 0.781 ± 0.0236
AATATC | 2.49 ± 0.203 | 1.88 ± 0.0733 | 1.75 ± 0.14
ATAGGC | 0.52 ± 0.0405 | 0.585 ± 0.0153 | 0.733 ± 0.0725
CAGTAC | 0.772 ± 0.0398 | 0.92 ± 0.0398 | 0.957 ± 0.0386
AAAATG | 1.68 ± 0.0946 | 1.56 ± 0.0588 | 1.46 ± 0.0958
CGGTTC | 0.342 ± 0.0141 | 0.423 ± 0.038 | 0.53 ± 0.0844
AATAAG | 2.35 ± 0.133 | 2.15 ± 0.175 | 1.86 ± 0.227
GAAGTC | 0.797 ± 0.0523 | 0.906 ± 0.0176 | 0.953 ± 0.00992
AGCAGG | 0.42 ± 0.0145 | 0.478 ± 0.0232 | 0.561 ± 0.0608
ATTGAA | 2.11 ± 0.107 | 2.06 ± 0.169 | 1.86 ± 0.169
AGAGCT | 0.658 ± 0.0205 | 0.784 ± 0.026 | 0.8909 ± 0.00859
CCCATA | 0.844 ± 0.0635 | 0.917 ± 0.0435 | 0.905 ± 0.0367

Sequence | binding signal (SALL4 ZFC4 WT (HT-SELEX)) [fold-change vs cycle 0] | binding signal [1] [fold-change vs cycle 0] | binding signal [2] [fold-change vs cycle 0]
CCAAAC | 0.6318 ± 0.0044 | 0.729 ± 0.0202 | 0.813 ± 0.0511
AGAAAA | 1.83 ± 0.0887 | 1.85 ± 0.0773 | 1.63 ± 0.11
CGAACA | 0.588 ± 0.0204 | 0.694 ± 0.0214 | 0.787 ± 0.0244
CGTAAA | 1 ± 0.0348 | 1.08 ± 0.0147 | 1.05 ± 0.0379
CAGCAG | 0.333 ± 0.0334 | 0.387 ± 0.024 | 0.523 ± 0.0543
CTCATA | 1.52 ± 0.0984 | 1.48 ± 0.0543 | 1.41 ± 0.106
GCAAGA | 0.671 ± 0.0141 | 0.766 ± 0.0335 | 0.825 ± 0.0528
GATCCC | 0.519 ± 0.025 | 0.62 ± 0.0104 | 0.711 ± 0.017
AAAACG | 0.821 ± 0.0591 | 0.931 ± 0.0404 | 0.972 ± 0.016
CCCCAA | 0.421 ± 0.0191 | 0.471 ± 0.00864 | 0.561 ± 0.0695
GACCCA | 0.39 ± 0.0219 | 0.467 ± 0.00775 | 0.59 ± 0.0677
AAGTGG | 0.762 ± 0.0311 | 0.891 ± 0.0548 | 0.909 ± 0.0639
ACGAGA | 0.811 ± 0.0345 | 0.922 ± 0.0447 | 0.957 ± 0.0409
ACTGGA | 0.84 ± 0.022 | 0.993 ± 0.0196 | 1.01 ± 0.0605
AACGGA | 0.714 ± 0.0406 | 0.846 ± 0.0545 | 0.859 ± 0.0492
GGATAA | 1.38 ± 0.0543 | 1.52 ± 0.0741 | 1.34 ± 0.114
ACGTTG | 0.659 ± 0.0218 | 0.753 ± 0.0161 | 0.822 ± 0.0177
CTACAG | 0.79 ± 0.0207 | 0.894 ± 0.0405 | 0.94 ± 0.015
CACCAG | 0.43 ± 0.0196 | 0.526 ± 0.014 | 0.606 ± 0.0242
AGCCTA | 0.614 ± 0.0322 | 0.728 ± 0.0355 | 0.832 ± 0.0333
